# Results reported in PubChem BioAssay (NCI).
# Compounds without any hit were thinned out: in the full panel of roughly 79,000, 15% have a hit. Values without a mark were called inactive. Active and inactive are the calls of the source. Rule as the data show it: active = growth inhibition above about 70%; inactive = the rest.
# Experiment: NCI Yeast Anticancer Drug Screen. Data for the sgs1 strain (AID 173);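 also: 0% = growth of vehicle-only control cultures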
# Settings: S. cerevisiae sgs1 mutant, hits give high values
# Protocol: Growth inhibition of yeast strains with defined genetic alterations is measured as a screen for potential anti-cancer activity. Selected strains with alterations in DNA damage repair or cell cycle control were exposed to compounds and growth inhibition was measured relative to vehicle treated controls. The strain used in this assay is sgs1
Compound,growth inhibition (at 1.2 µM) [%],growth inhibition (at 3.7 µM),growth inhibition (at 11.0 µM),growth inhibition (at 33.0 µM),growth inhibition (at 100.0 µM)
CCC1(O)C(=O)OCc2c1cc1n(c2=O)Cc2cc3ccccc3nc2-1 (stereo not given),1,15%,23%,35%,48%
CCN(CC)CCBr,0,4%,15%,42%,73% (active)
CN(C)CCC(C(=O)C(Br)Br)(c1ccccc1)c1ccccc1,-1,17%,94% (active),99% (active),99% (active)
CC[C@@]1(O)C(=O)OCc2c1cc1n(c2=O)Cc2cc3ccccc3nc2-1,29,82% (active),95% (active),96% (active),95% (active)
CC1=C(N2CC2)C(=O)c2ccccc2C1=O,0,10%,36%,67%,96% (active)
BrCC[N+]12CC[N+](CCBr)(CC1)C2,-17,15%,5%,77% (active),89% (active)
O=C(NNC(=O)OCC(Cl)(Cl)Cl)OCC(Cl)(Cl)Cl,-3,-1%,42%,92% (active),97% (active)
COC1C(O)C(C)OC(OC2C(Oc3cccc4c(O)c5c(=O)oc6ccc(C)c7c(=O)oc(c34)c5c67)OC(C)C(O)C2O)C1O (stereo not given),1,4%,15%,20%,22%
